# Most compounds without a hit are left out; they make up all but 2.9% or so of the library.
# Rango dissoc inh: prevents RanGTP from dissociating the Rango-importin beta complex; O95149+P62826; Biochemical FRET Rango-importin beta, RanGTP-induced dissociation; Potency, µM (highest dose often 46.1 µM), for the others: at the highest dose activity change, negative = inhibition; actives 0.071% (n = 340,000); also: potency is read from the fitted curve at half-maximal effect; % of control where 0% means no effect; nearly all actives have a fitted effect of over 45% in size
#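 Rango (0.1 uM)–importin beta (0.25 uM) complex; RanGTP-RCC1 trigger; 45 min RT; CFP/YFP FRET read.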
# D3 antag: D3 dopamine receptor (human) antagonism; P35462; D3R cells, DiscoveRx beta-arrestin luminescence, antagonist mode; hits give low values; max response, negative = inhibition, %; actives 2.5% (n = 360,000); AID 652054; in the data active = max response below about -50%; inconclusive = no clear call, values can overlap the other calls; also: % is scaled to controls: 0 for no effect and ±100 for the full control effect
#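 Cells expressing the human receptor were seeded at 1500 cells/well, incubated overnight at 37 degrees C in 5% CO2, then exposed to library compounds with dopamine controls for 90 minutes at 37 degrees C before luminescent detection.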
# TSG101-PTAP inh: blocks PTAP/TSG101 interaction to inhibit HIV-1 budding; Potency, µM (highest dose often 115 µM), without a hit: at the highest dose activity change, negative = inhibition, most hits filed as inhibitors; Fluorescence polarization, FITC-PTAP peptide / Tsg101 binding; AID 493005; Q99816; 340,000 tested, under 10 active; active = well fitted inhibition curve with a large enough effect in the main read-out, with a control signal flat, not every such curve was filed as active; inconclusive = small, poorly fitted or top-dose-only effect, or effect the other way, or a change in a side signal; inactive = no such curve, though single readings can be large or run the other way; also: potency is read from the fitted curve at half-maximal effect; % of control where 0% means no effect
# Target sequence (Q99816 whole entry, looked up): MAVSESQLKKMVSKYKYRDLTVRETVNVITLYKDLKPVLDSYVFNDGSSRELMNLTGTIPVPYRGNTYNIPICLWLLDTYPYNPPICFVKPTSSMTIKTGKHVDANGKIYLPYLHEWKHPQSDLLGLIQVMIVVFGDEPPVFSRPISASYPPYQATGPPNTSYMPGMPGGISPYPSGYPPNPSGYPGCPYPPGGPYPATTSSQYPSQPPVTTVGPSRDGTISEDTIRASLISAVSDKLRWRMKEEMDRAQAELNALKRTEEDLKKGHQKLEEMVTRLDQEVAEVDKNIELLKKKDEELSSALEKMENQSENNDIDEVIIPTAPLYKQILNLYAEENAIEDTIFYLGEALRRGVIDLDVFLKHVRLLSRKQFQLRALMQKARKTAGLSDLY
#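 Fluorescence polarization binding of Tsg101 binding domain (10 uM final) to FITC-labeled PTAP peptide (50 nM final) in HEPES pH 7.5 buffer with NaCl, Tween 20, EDTA, TCEP. Compounds added before peptide; binding 20 min at RT.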
# Rango-impB inh: inhibitors of Rango-importin beta complex formation; Q14974; Rango CFP/YFP FRET sensor + importin beta, 45 min; Potency, µM (series often up to 92.2 µM), without a hit: top-dose inhibition of complex formation; actives 0.031% (n = 340,000);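 also: potency is read from the fitted curve at half-maximal effect; 0% = DMSO wells and 100% = buffer wells lacking importin beta; nearly all actives have a fitted effect of over 15% in size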
#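 FRET biosensor Rango (snurportin 1 IBB between N-terminal EYFP and C-terminal Cerulean), 50 nM in PBS/1 mM DTT/0.02% Tween-20/0.1% BSA, preincubated 5 min RT with compound; 0.125 microM importin beta added, 45 min RT, CFP/YFP FRET ratio read.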
# D3 ag: D3 dopamine receptor (human) agonism | P35462 | D3R DiscoveRx beta-arrestin cells, luminescence, 90 min | max activation, % | actives 0.58% (n = 410,000); in the data active = max activation above about 30%; also: 0% is about no effect
#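 Agonist mode: compounds and dopamine controls were applied to plated cells for 90 min at 37 degrees C after an overnight attachment at 1500 cells/well. Luminescent read-out followed 30 - 60 minutes at room temperature with DiscoveRx detection reagent.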
# MmCpn inh: inhibitors of Methanococcus maripaludis chaperonin TRiC (MmCpn) | purified Mm-Cpn ATPase, ADP Transcreener TR-FRET | Potency, µM (highest dose often 76.9 µM), for inactives: top-dose activity, negative = inhibition, hits mostly inhibitors | actives 0.031% (n = 330,000); active = well fitted inhibition curve with a large enough effect; inconclusive = small, poorly fitted or top-dose-only effect; also: potency is read from the fitted curve at half-maximal effect; % is scaled to controls: 0 for no effect and ±100 for the full control effect; nearly all actives have a fitted effect of over 80% in size
#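 Purified archaeal Mm-CPN (25nM final) preincubated 10 min at 37degC with compound, then 10uM ATP for 30 min at 37degC; ADP measured by HTRF Transcreener TR-FRET; buffer 30 mM TRIS pH 7.4, 100mM KCl, 5mM MgCl2, 1mM DTT.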
# An asterisk follows results filed as active; u = inconclusive; x = no result shown. Unless noted, calls follow the shape of the full dose curve.
SMILES,Rango dissoc inh,D3 antag,TSG101-PTAP inh,Rango-impB inh,D3 ag,MmCpn inh
O=C(c1cccc2ccccc12)C1CCCN(Cc2ccon2)C1 (stereo unspecified),-14%,-68*,-4%,-1%,-31,1%
O=C1NC(=O)N(Cc2ccc(F)cc2)C(=O)/C1=C\c1ccc([N+](=O)[O-])s1,1%,-55*,-1%,u,-13,-8%
CC[C@H]1CN(C)C[C@@]2(C(=O)OC)Cc3c([nH]c4ccccc34)C(=O)C[C@@H]12,1%,0,0%,0%,28,x
CC(Cc1ccccc1)[n+]1cc(/N=C(\N)[O-])on1 (stereo unspecified),7%,6,0%,0%,-2,-1%
CN1CC(C(=O)c2cccs2)C(c2ccc(Cl)cc2)C1 (stereo unspecified),9%,-75*,-7%,3%,-25,-2%
Oc1c(Br)cc(Br)cc1CN1CCN(Cc2ccccc2)CC1,0%,u,-10%,2%,-3,0%
S=C=S,x,x,x,x,4,x
CN(C)c1ccc(CN2CC=C(c3ccc(F)cc3)CC2)cc1,-16%,-88*,-6%,-1%,-60,-7%
O=C1NCCOC(=O)[C@H](Cc2ccc(F)cc2)CC/C=C/C[C@@H]1CC(=O)N(CCO)Cc1ccccc1,7%,-24,-9%,-1%,3,u
CC(C)[C@H]1C(=O)N2CCC[C@H]2[C@]2(O)O[C@](NC(=O)[C@@H]3C=C4c5cccc6[nH]cc(c56)C[C@H]4N(C)C3)(C(C)C)C(=O)N12,u,0,-22%,u,10,1%
COc1cc2nc(CN3CC=C(c4ccccc4)CC3)[nH]c(=O)c2cc1OC,u,22,0%,u,5,x
C[C@]12CC[C@H]3[C@@H](CCC4=C(Cl)C(=O)CC[C@@]43C)[C@@H]1CC[C@@H]2O,x,x,x,x,-7,x
COC(=O)c1sccc1NC(=O)c1ccc(C#N)cc1,13%,0,-3%,-1%,-7,u
COCCNCCOc1ccc(C(C)(C)c2ccccc2)cc1,7%,-57*,0%,0%,-29,-4%
CC[C@H]1CN(C)CCc2c([nH]c3ccccc23)C(=O)C[C@@H]1/C(=C\OC)C(=O)OC,-5%,-51*,3%,u,-16,x
CN1CC(C(=O)c2ccc(Cl)cc2)C(c2ccccc2)C1 (stereo unspecified),-2%,u,-1%,4%,2,0%
CN1CCN(c2ccc([N+](=O)[O-])c(NCc3ccco3)c2)CC1,2%,-75*,-1%,-2%,-9,3%
Cc1ccc2c(c1)[C@]13CCCC[C@@H]1[C@H](C2)N(C)CC3,x,x,x,x,7,x
CC(C)[C@H]1C(=O)N2CCC[C@H]2[C@]2(O)O[C@](NC(=O)[C@@H]3C[C@@H]4c5cccc6[nH]cc(c56)C[C@H]4N(C)C3)(C(C)C)C(=O)N12,x,x,x,x,5,x
COc1cccc(C(=O)C2CCCN(Cc3ccc(F)cc3)C2)c1 (stereo unspecified),14%,-56*,-4%,-4%,-24,-1%
O=c1[nH]c(=O)n(Cl)c(=O)n1Cl,x,x,x,x,10,x
CCn1c(=N)n(Cc2ccccc2F)c2ccccc21,-4%,16,-1%,0%,-1,1%
COCCCN1CCN(c2nnc3n2-c2sc(Br)cc2C(c2ccccc2Cl)=NC3)CC1,-8%,-57*,0%,0%,-6,1%
CN1CCN(c2ccc([N+](=O)[O-])cc2Cl)CC1,4%,-21,1%,2%,-13,1%
COc1cc(CN2CCCC(C(=O)c3sccc3C)C2)cc(OC)c1O (stereo unspecified),u,-27,1%,0%,-2,-1%
SMILES,Rango dissoc inh,D3 antag,TSG101-PTAP inh,Rango-impB inh,D3 ag,MmCpn inh
S=P(N1CCOCC1)(N1CC1)N1CC1,-15%,-1,-5%,0%,34*,x
COc1c(C)cc(C(=O)C2CCCN(Cc3cccc(C)n3)C2)cc1C (stereo unspecified),-13%,14,-5%,0%,-2,-2%
O=C(c1cc(F)ccc1F)C1CCCN(Cc2cccc(Cl)c2)C1 (stereo unspecified),-10%,-79*,-1%,0%,-7,-2%
COC(=NC1CCCCC1)C(O)c1c[nH]c2ccccc12 (stereo unspecified),-14%,-14,-4%,1%,-2,-1%
O=c1[nH]c(=O)n(C2CCCCCC2)c(O)c1C=NC1CCN(Cc2ccccc2)CC1,3%,-58*,-1%,-1%,-15,1%
C[C@]12CC[C@H]3[C@@H](CCC4=CC(=O)CC[C@@]43C)[C@@H]1CC[C@@H]2OC(=O)CCc1ccccc1,x,x,x,x,10,x
Cc1ccc(S(=O)(=O)Nc2cc(C(=O)N3CCC4(CC3)OCCO4)ccc2N2CCCCC2)cc1,50%,-54*,1%,0%,-7,0%
COc1cc(C)c(CN2CC=C(c3ccc(F)cc3)CC2)cc1C,-5%,-76*,-6%,-1%,-10,3%
NC(=O)c1ccc(C(=O)Nc2ccc([As](=O)(O)O)cc2)cc1,x,x,x,x,x,0%
CCN(CC)C(=O)/C(Cl)=C(\C)OP(=O)(OC)OC,x,x,x,x,-13,x
CCCN1CC[C@@H]2c3cc(O)ccc3CC[C@@H]21,0%,10,-1%,1%,51*,1%
CN1CCN(c2cc([N+](=O)[O-])ccc2Cl)CC1,-13%,-99*,-9%,0%,-17,-9%
O=[N+]([O-])c1ccc(S(=O)(=O)NN=C2CCCCC2)cc1,42%,-52*,-3%,6%,-13,x
Clc1ccc2c(c1)CCc1cccnc1C2=C1CCNCC1,x,x,x,x,x,-7%
Cc1cccc(CSc2nc3c(cc2C#N)CN(C)CC3)c1,-6%,-26,-1%,0%,-1,0%
CCOC(=O)/C=C(C)/C=C/C[C@@H](C)CCCC(C)C,x,x,x,x,0,x
O=C1C=C2C=C[C@@H]3C[C@@]2(O1)[C@H]1CCCCN31,x,x,x,x,-16,x
Fc1ccc(CCNCc2ccc(Br)cc2)cc1,0%,-56*,-4%,-2%,-17,2%
CCn1c(O)c(N=Nc2ccc(S(=O)(=O)N3CCOCC3)cc2)c(=O)n(CC)c1=S,3%,-71*,-11%,0%,-5,1%
Cc1nn(-c2ccccc2)c2c1P(=O)(O)/C(=C1\N(C)c3ccccc3C1(C)C)C=N2,u,u,-10%,u,-33,1%
CCN1CCN(Cc2cc(Br)cc(OC)c2O)CC1,9%,-53*,-5%,-2%,-38,-1%
